Experimental data as given in PubChem BioAssay (NCI).
This is part of a sample that, as a whole, favours compounds with a hit. Of some 83,000 tested, about 20% had one in any assay.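 Compound tested at a single concentration for 48 hours in 96-well plates; a percent growth value below 10 was scored as active.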 Unmarked numbers belong to inactive results. Calls of active or inactive are those of the source.

What follows are molecules tested on HL-60(TB) leukemia (assay: NCI-60 one-dose screen, 48 h (100 = growth as untreated, 0 = no growth, -100 = all killed)). Conditions: 10 µM unless noted.
Molecule CC1(C)OC2OC3C(CN)OC(c4ccccc4)OC3C2O1 (centres undefined) has a growth of 49.3%. COc1cccc(OCC(O)CN2CCN(c3ccccc3)CC2)c1 (centres undefined) was tested, and the growth was 78.7%. In the case of CCOC(=O)C1=C(C(F)(F)F)NC(=O)NC1CN1C(=O)c2ccccc2C1=O (centres undefined), the growth is reported as 46.2%. Molecule C/C(=C(/c1ccccc1)c1ccc(N2C(=O)c3cccc4c(NCc5ccccc5)ccc(c34)C2=O)cc1)c1ccccc1 has a growth of 103%. For CC(C)CCN(CCC(C)C)CC(=O)Nc1ccc(S(=O)(=O)c2ccc(NC(=O)CN(CCC(C)C)CCC(C)C)cc2)cc1, the growth was 19.1%. CC(=O)NC(CCC(=O)c1ccccc1)C(=O)O (centres undefined) gave a growth of 75.9%. In the case of C=C1CCC2C(C)(CO)C(O)CCC2(C)C1C/C=C1/C(=O)OCC1Oc1ccccc1C (centres undefined), the growth is reported as 57.4%. CCCCCCCCn1ccc2cc(NC(=O)CN=[N+]=[N-])ccc21 gave a growth of 102%. COc1cccc2ccc(CC(O)(c3ccccc3)c3ccccc3)nc12 was tested, and the growth was 95.8%. Cc1cc(Cl)nc(N(CCCNc2ccnc3cc(Cl)ccc23)Cc2ccco2)n1 was tested, and the growth was -35.9% (active). C=C1C(=O)O[C@H]2[C@H]1CC/C(COC(=O)c1ccc(C#N)cc1)=C\CC[C@@]1(C)O[C@@H]21 was tested, and the growth was -33.6% (active). NS(=O)(=O)c1ccc(CCN2C(=O)c3cc(Cl)c(Cl)cc3C2=O)cc1 was tested, and the growth was 86.5%. With CCCCNc1cc(-c2cn[nH]c2-c2cc(C)cc(OC)c2)nc(-c2cccnc2)n1 the growth was 105%. In the case of COc1ccc(N=Cc2c(O)ccc3c2oc2cc(Cl)c(O)c(Cl)c23)cc1, the growth is reported as 86.6%.
